Compounds with a hit are over-represented: about 4.1% of the library has one in this group of screens.
DAX1 inh-1 – inhibits human nuclear receptor DAX1. P51843. HEK293 Gal4-DAX1 luciferase reporter, luminescence. inhibition, % at 6.75 µM. actives 0.99% (n = 340,000). AID 504766;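 active = inhibition above the mean over all tested compounds plus 3 SD, cut at about 4.2% in these data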;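 note: 0% = DAX1-transfected cells with DMSO and 100% = empty-vector control cells with DMSO; inhibition shows as a rise in luminescence from relieved DAX1 repression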
Target sequence (P51843 207-470 limits assumed): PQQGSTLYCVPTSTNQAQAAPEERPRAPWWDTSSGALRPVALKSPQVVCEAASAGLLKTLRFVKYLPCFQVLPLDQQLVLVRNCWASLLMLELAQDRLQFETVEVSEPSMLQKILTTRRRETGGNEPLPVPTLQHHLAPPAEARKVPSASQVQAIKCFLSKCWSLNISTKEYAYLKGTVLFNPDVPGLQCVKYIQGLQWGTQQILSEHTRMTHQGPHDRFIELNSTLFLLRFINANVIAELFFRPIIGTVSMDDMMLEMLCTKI
ssDAF-12 act – S. stercoralis DAF-12 activation, primary screen; actives 1% (n = 370,000); HEK293 ssDAF-12/GRIP1 lit1-tk-luc reporter, luminescence; % of 3 µM dafachronic acid response; AID 652126; activation, % at 6.8 µM;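 active = activation above the mean over all tested compounds plus 3 SD, cut at about 0.9% in these data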;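 note: 0% = DMSO-only wells and 100% = 3 µM delta7-dafachronic acid wells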
hcDAF-12 act – H. contortus DAF-12 activation, primary screen | activation, % at 6.8 µM | HEK293 hcDAF-12 lit1-tk-luc reporter, luminescence; 0% DMSO, 100% Δ7-dafachronic acid | AID 652067 | actives 1.4% (n = 370,000);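 active = activation above the mean of all tested compounds plus 3 SD, cut at about 5.5% in these data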;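 note: 100% = response to 3 µM Δ7-dafachronic acid high control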
DAX1 inh-2 – DAX1 (NR0B1) inhibition, primary screen; inhibition, % at 6.8 µM; HEK293T StAR-luciferase reporter, SF-1/DAX-1 repression relief; actives 1.1% (n = 370,000);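 active = inhibition above the mean over all tested compounds plus 3 SD, cut at about 3.6% in these data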;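 note: 0% = DAX-1 cells with DMSO and 100% = cells lacking DAX-1 with DMSO; higher inhibition means more luminescence from relief of DAX-1 repression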
hgDAF-12 ag – hgDAF-12 agonism, primary luciferase screen; HEK293 GAL4-hgDAF12 UAS-luciferase reporter, agonist luminescence; normalized to butyrate control; activation, % at 6.8 µM; actives 1.8% (n = 370,000);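 active = activation above a cutoff set at the mean of all screened compounds plus 3 SD, cut at about 10% in these data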;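 note: 0% = DMSO wells and 100% = sodium butyrate wells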
Starred values were filed as active, the others as inactive.

CC(=O)Nc1ccc(S(=O)(=O)N2Cc3cnnn3-c3ccccc3C2C#N)cc1 (stereo unspecified) was read as DAX1 inh-1 -1, ssDAF-12 act -1, hcDAF-12 act 0, DAX1 inh-2 3.7* and hgDAF-12 ag 2.
`c1ccc2c(CNC3CCCCCC3)c[nH]c2c1` gave DAX1 inh-1 -1, ssDAF-12 act 0, hcDAF-12 act 5.7*, DAX1 inh-2 0 and hgDAF-12 ag 0.
For O=C(CN1CCCCC1)c1ccc2c(c1)OCO2 the results were DAX1 inh-1 5.6*, ssDAF-12 act 0, hcDAF-12 act 0, DAX1 inh-2 0 and hgDAF-12 ag 1.
For CN(C)C(=O)Oc1ccc(OC(=O)N(C)C)cc1 the results were DAX1 inh-1 0, ssDAF-12 act -1, hcDAF-12 act 0, DAX1 inh-2 0 and hgDAF-12 ag 2.
Screening CCC(C)C1NC(=O)C2CCCN2C(=O)C(CC(C)C)OC(=O)CCNC(=O)C(C)N(C)C(=O)C(C(C)C)N(C)C1=O (stereo unspecified) returned DAX1 inh-1 0, ssDAF-12 act -1, hcDAF-12 act -2, DAX1 inh-2 3.7* and hgDAF-12 ag -9.
For Cc1ccc(C2NC(=S)NC(c3ccc(C)cc3)C23C(=O)NC(=O)NC3=O)cc1 (stereo unspecified) the results were DAX1 inh-1 4.3*, ssDAF-12 act -1, hcDAF-12 act 2, DAX1 inh-2 0 and hgDAF-12 ag 1.
For CC(NC(=O)OCc1ccccc1)P(=O)(Oc1ccccc1)Oc1ccccc1 (stereo unspecified) the results were ssDAF-12 act -2, hcDAF-12 act -1, DAX1 inh-2 -1 and hgDAF-12 ag -2.
For CC(=O)OC1CC(OC2C(O)CC(OC3C(O)CC(OC4CCC5(C)C(CCC6C5CCC5(C)C(C7=CC(=O)OC7)C(O)CC65O)C4)OC3C)OC2C)OC(C)C1OC1OC(CO)C(O)C(O)C1O (stereo unspecified) the results were DAX1 inh-1 -6, ssDAF-12 act -2, hcDAF-12 act -4, DAX1 inh-2 -7 and hgDAF-12 ag -15.
For CC1OC(OC2C(O)CC(OC3C(O)CC(OC4CCC5(C)C(CCC6C5CCC5(C)C(C7=CC(=O)OC7)C(O)CC65O)C4)OC3C)OC2C)CC(O)C1O (stereo unspecified) the results were DAX1 inh-1 -4, ssDAF-12 act -2, hcDAF-12 act 3, DAX1 inh-2 16* and hgDAF-12 ag -9.
For OC12CCCCC1C(c1ccccc1)NCC2 (stereo unspecified) the results were DAX1 inh-1 4.3*, ssDAF-12 act -1, hcDAF-12 act -1, DAX1 inh-2 0 and hgDAF-12 ag 4.
`C[C@]1(O)CCC2C3CC[C@H]4C[C@@H](OC(=O)CNC(=O)CN)CC[C@]4(C)C3CC[C@@]21C` (stereo partly specified) gave DAX1 inh-1 2, ssDAF-12 act -1, hcDAF-12 act -1, DAX1 inh-2 -1 and hgDAF-12 ag -1.
CC1=NCCc2c1[nH]c1ccccc21 was read as DAX1 inh-1 0, ssDAF-12 act 1.0*, hcDAF-12 act 6.3*, DAX1 inh-2 0 and hgDAF-12 ag -1.
For CC[C@@H]1C[C@H]2CC[C@H](O2)[C@H](C)C(=O)O[C@@H](C)C[C@@H]2CC[C@@H](O2)[C@@H](C)C(=O)O[C@H](C)C[C@H]2CC[C@H](O2)[C@H](C)C(=O)O[C@@H](C)C[C@@H]2CC[C@@H](O2)[C@@H](C)C(=O)O1 the results were ssDAF-12 act -3, hcDAF-12 act -6, DAX1 inh-2 -6 and hgDAF-12 ag -11.
For CN(C)C(=O)Oc1ccc(OCc2nc3ccccc3[nH]2)cc1 the results were DAX1 inh-1 -2, ssDAF-12 act 0, hcDAF-12 act 3, DAX1 inh-2 3 and hgDAF-12 ag 11*.
`COc1ccc(NP2(=O)NCCCN2)cc1` gave DAX1 inh-1 -1, ssDAF-12 act -1, hcDAF-12 act -1, DAX1 inh-2 1 and hgDAF-12 ag 1.
Screening O=C(O)C(Br)Br returned ssDAF-12 act 0, hcDAF-12 act 1, DAX1 inh-2 1 and hgDAF-12 ag 4.
